This note sets out measurements from PubChem BioAssay AID1851 (National Center for Advancing Translational Sciences (NCATS), 2009).

Values joined by “and” are separate entries in the source; they are usually repeats but may differ in a detail not shown here. Identical values can stand only once. Screen size: about 16,000 compounds; about 5,700 (36%) were called active. About 24% were inconclusive and are not listed. Calls follow the shape of the dose curve; as a rule, active = well fitted curve in the direction sought with a large enough effect; inconclusive = small, poorly fitted or top-dose-only effect, or effect the other way; inactive = no such curve, though single readings can be large or run the other way. Some of the results follow.
% is scaled to controls: 0 for no effect and ±100 for the full control effect.

Chain of Cytochrome P450 1A2 (Homo sapiens) (P05177 whole entry, looked up): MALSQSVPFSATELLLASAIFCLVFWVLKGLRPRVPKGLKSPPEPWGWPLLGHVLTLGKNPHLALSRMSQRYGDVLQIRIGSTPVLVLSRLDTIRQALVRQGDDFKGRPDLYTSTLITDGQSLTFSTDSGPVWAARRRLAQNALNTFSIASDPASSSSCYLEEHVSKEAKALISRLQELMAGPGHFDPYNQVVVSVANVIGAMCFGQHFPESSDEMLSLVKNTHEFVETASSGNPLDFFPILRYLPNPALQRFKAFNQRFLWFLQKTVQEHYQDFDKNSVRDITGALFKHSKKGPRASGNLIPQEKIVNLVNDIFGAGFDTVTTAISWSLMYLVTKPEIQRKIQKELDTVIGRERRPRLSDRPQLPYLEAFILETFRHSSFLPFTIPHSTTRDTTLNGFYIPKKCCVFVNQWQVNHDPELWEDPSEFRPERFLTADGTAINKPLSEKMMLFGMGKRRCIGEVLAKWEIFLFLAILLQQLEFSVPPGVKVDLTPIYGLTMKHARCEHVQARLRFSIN

The experiment has as its target Cytochrome P450 1A2 (Homo sapiens) (UniProt P05177). Nature of the experiment: Cytochrome panel assay with activity outcomes. The conditions noted are these: recombinant CYP, pro-luciferin dealkylation, luminescence, p450-cyp1a2; series mostly up to 57.1 µM; activity, negative = inhibition: at the top concentration.
Take `CCCCc1[nH]c(=O)c(C#N)c2c1CCCC2`: the AC50 is 5.01 µM (active).
As to `Cc1cccc(N2CCN(CC(=O)Nc3ccc(-n4cnnn4)cc3)CC2)c1C`, the “activity, negative = inhibition” value is 1.94% (inactive).
Take `O=C(CN1C(=O)c2ccccc2C1=O)NCC(=O)OCC(=O)c1ccc(Br)cc1`: the “activity, negative = inhibition” value was -21.1% (inactive).
For the molecule `CN(C)/C(CN1CCN(C=O)CC1)=C1\N=C(c2ccccc2)OC1=O`, the AC50 is 14.1 µM (active).
The same measure, in the same setting: for `CN1CCc2cc(NC(=O)Nc3cccnc3)ccc21` the value was 0.0794 µM (active).
For the molecule `CCn1c(C)c(/C=N/Nc2nc3ccccc3s2)c2ccccc21`, the AC50 was 2.51 µM (active).
On the same count and under the same terms, under `Cc1c(C=O)c2ccccn2c1C(=O)c1ccncc1` stands 1.12 µM (active).
With `COc1ccccc1CNc1ncnc2ccc(-c3ccc(N(C)C)cc3)cc12`, the AC50 was 0.794 µM (active).
Take `Cc1ccc2nc(-c3ccc(NC(=O)Cc4cccs4)cc3)[nH]c2c1`: the concentration at half-maximal activity (AC50) was 0.631 µM (active).
In the case of `CCOC(=O)C1CCN(C(=O)C2CCN(c3nc4ccc(OC)cc4s3)CC2)CC1`, the “activity, negative = inhibition” value was -20.4% (inactive).
`O=c1cnc2cncnc2n1Cc1ccccc1`: the AC50 was 25.1 µM (active).
Same read-out and setting: for `Nc1c2c(nc3ccccc13)CCCC2` the value was 3.16 µM (active) and 794 nM (active) and 501 nM (active); for `COc1ccc(NC(=O)CCOc2ccccc2)cc1`, 3.55 µM (active).
`COCCNC(=O)C1CCN(S(=O)(=O)N2CCC3(CC2)OCCO3)CC1`: the “activity, negative = inhibition” value is -13.7% (inactive).
With `C[C@H]1COC(=O)[C@H]2CCCN2C(=O)[C@@H](C)COC(=O)[C@H](Cc2ccccc2)NC1=O`, the activity, negative = inhibition was -1.22% [at 11.4 µM] (inactive).
With `O=C(c1cnc(N2CCN(c3ncccn3)CC2)c2ccccc12)N1CCN(c2ncccn2)CC1`, the “activity, negative = inhibition” value is -27.3% (inactive).
In the case of `O=S(=O)(N/N=C\c1cn(-c2ccccc2)nc1-c1ccccc1)c1ccccc1`, the AC50 was 3.55 µM (active).
As to `COc1ccc(NC(=O)N2CCCC3(CCN(C(=O)c4csnn4)CC3)C2)cc1`, the “activity, negative = inhibition” value was -11.7% (inactive).
Regarding `CC(C)NCC[C@@H](O)c1cc2ccccc2o1`, the activity, negative = inhibition was -2.1% [at 2.29 µM] (inactive).
As to `CCOc1c2ccc(C(=O)NCCc3cccs3)cc2nn1CC`, the AC50 was 8.91 µM (active).
Same read-out and setting: for `COc1ccc(C(=O)NCC(c2ccc(F)cc2)N2CCOCC2)cc1S(=O)(=O)N1CCCC1` (configuration not stated) the value was 10 µM (active).
In the case of `COc1cc(CN2CCN(C(=O)CC(C)C)CC2)cc(OC)c1OC`, the “activity, negative = inhibition” value was -13.1% (inactive).
In the case of `O=C(NCCc1cccs1)C1CC(c2c(Cl)cccc2Cl)=NO1` (configuration not stated), the concentration at half-maximal activity (AC50) was 0.501 µM (active).
Regarding `CCCC1(C)Nc2ccccc2-c2nc3ccccc3n21` (configuration not stated), the AC50 was 8.91 µM (active).
For the molecule `O=C(CCCCCn1c(=O)[nH]c2ccsc2c1=O)NCc1ccc2c(c1)OCO2`, the half-maximal activity concentration (AC50) was 14.1 µM (active).
`COC(=O)N1CCC2(CC1)CN(c1ccccn1)C2`: the “activity, negative = inhibition” value is -9.75% (inactive).
Same read-out and setting: for `N[C@@H](Cc1cccc([N+](=O)[O-])c1)C(=O)O` the value was -10.6% [at 11.4 µM] (inactive).
Consider `CC1=CC(=O)c2ccccc2C1=O`, for which the half-maximal activity concentration (AC50) was 0.158 µM (active).
Same read-out and setting: for `c1ccc2c(NC3CC3)nc(-c3ccoc3)nc2c1` the value was 0.316 µM (active).
As for `N/C(=N\OC(=O)c1cc(-c2ccccc2)nc2ccccc12)c1ccc(Cl)cc1`, the half-maximal activity concentration (AC50) is 11.2 µM (active).
Still for that read-out and setting: under `CCc1ccc(-c2cc(C(=O)NCc3ccco3)c3ccccc3n2)s1` stands 3.55 µM (active); under `O=C(N/N=C/c1ccc(Cl)cc1Cl)Nc1ccccc1`, 1 µM (active).
In the case of `C#CCN(C)CCCOc1ccc(Cl)cc1Cl`, the AC50 was 631 nM (active) and 158 nM (active).
Regarding `O=C(O)Cc1ccc(NC(=O)C2CCCCC2C(=O)O)cc1` (configuration not stated), the “activity, negative = inhibition” value was -4.46% (inactive).
The same measure, in the same setting: for `CCCC[C@@H]1C[C@H]1C(NC(=O)c1ccc(-c2ccccc2)cc1)c1ccc(-c2ccccc2)cc1` (some centres not stated) the value was 0.142% (inactive).
The same measure, in the same setting: for `Cn1cccc1C(=O)N1CCC2(CC1)CN(c1ccncc1)C2` the value was 0.971% (inactive).
For the molecule `O=C1[C@@H]2C=CC=CC2=NC(=S)N1CCN1CCC(=C(c2ccc(F)cc2)c2ccc(F)cc2)CC1`, the “activity, negative = inhibition” value was -5.13% (inactive).
On the same count and under the same terms, under `COC(=O)[C@@H]1CC[C@H](C)[C@@H](c2ccc(C)cc2)N1C(=O)c1ccc(/C=N\OCC[C@@H]2C=C[C@H](OC(C)=O)[C@H](COC(C)=O)O2)cc1` stands -3.4% [at 11.4 µM] (inactive); under `O=C(O)C1(Nc2ccc(Cl)cc2)CCCC1`, -2.69% [at 11.4 µM] (inactive).
In the case of `Oc1ccc2ccccc2c1/C=C\c1ccc2c(Br)cc(Br)c(O)c2n1`, the AC50 was 3.98 µM (active).
As to `COc1ncc2ncc(=O)n(C3CC3)c2n1`, the AC50 was 10 µM (active).
For the molecule `CN(Cc1ccco1)c1ccnc(-c2cccnc2)n1`, the half-maximal activity concentration (AC50) is 0.794 µM (active).
With `CCN(CC)c1cc(C)c2cc(NC(=O)CNC(C)=O)ccc2n1`, the “activity, negative = inhibition” value was -11.9% (inactive).
Consider `COc1ccc(-c2cc([C@H](O)[C@@H]3CCCCN3)c3ccccc3n2)cc1`, for which the activity, negative = inhibition is -11% [at 2.29 µM] (inactive).
The same measure, in the same setting: for `CCOC(=O)N1CCN(C(=O)c2ccc(OC)c(OC)c2)CC1` the value was -0.0485% (inactive); for `COC(=O)[C@@]1(Cc2ccccc2)[C@@H]2C(=CC(=O)[C@H]2CC(=O)C(=O)N(C)C)CN1C(=O)c1ccccc1`, -12.1% (inactive); for `CCOc1ccccc1Nc1ccc(N)cc1S(=O)(=O)O`, -12.6% [at 2.29 µM] (inactive).
With `c1ccc(C(c2ccccc2)N2CC[C@@]3(CCCNC3)C2)cc1`, the “activity, negative = inhibition” value was -27.3% (inactive).
On to `NN(CC(=O)O)CC(=O)O`, for which the activity, negative = inhibition is 1.78% [at 11.4 µM] (inactive).
On to `Nc1ccc(N=Nc2c(S(=O)(=O)O)cc3ccccc3c2S(=O)(=O)O)cc1`, for which the activity, negative = inhibition is -20.9% [at 2.29 µM] (inactive).
In the case of `O=c1c2ccc([N+](=O)[O-])c3cccc(c32)c2nc3ccccc3n12`, the AC50 is 3.55 µM (active).
In the case of `ClC(Cl)(Cl)C(N1CCN(c2ccccc2)CC1)N1CCN(c2ccccc2)CC1`, the activity, negative = inhibition is -14.9% [at 2.29 µM] (inactive).
Consider `O=[N+]([O-])c1ccc(Cl)c(CNc2ncnc3c2ncn3[C@@H]2CCCCO2)c1`, for which the AC50 was 5.01 µM (active).
Take `CCOC(=O)c1oc2ccccc2c1NC(=O)c1ccc(S(=O)(=O)N(C)C)cc1`: the AC50 was 12.6 µM (active).
For `C[n+]1cc2c3c(ccc2c2ccc4cc5c(cc4c21)OCO5)OCO3`, the AC50 is 3.98 µM (active).
In the case of `CC(=O)OC[C@@H]1O[C@@H](O/N=C2/C[C@@H](O)[C@@H](O)[C@@H]3[C@@H]4C(=O)N([C@@H](C)c5ccccc5)C(=O)[C@H]4CC[C@H]23)[C@H](OC(C)=O)[C@H](OC(C)=O)[C@@H]1OC(C)=O`, the activity, negative = inhibition is 3.02% [at 11.4 µM] (inactive).
Turning to `Nc1ncnc2nn([C@H]3O[C@@H](CO)[C@@H](O)[C@H]3O)nc12`, the “activity, negative = inhibition” value was -11.4% [at 11.4 µM] (inactive).
For `COc1ccc(-c2csc(NC(=O)CCn3cnc4ccccc4c3=O)n2)cc1OC`, the “activity, negative = inhibition” value was 1.57% (inactive).
As to `CCCCC(=O)OCc1cn(-c2ccc(Cl)cc2)nn1`, the AC50 is 0.447 µM (active).
As to `COCCNC(=O)C1CC(c2cccc(OC)c2)=NO1` (configuration not stated), the “activity, negative = inhibition” value was -27.9% (inactive).
In the case of `Cc1ccc2cn[nH]c2c1NC(=S)NC(=O)c1ccccc1`, the AC50 is 10 µM (active).
`C=CC(=O)NC(C)(C)Cc1ccccc1`: the “activity, negative = inhibition” value is -14.6% (inactive).
